# Experimental data taken from PubChem BioAssay (NCATS).
# Records with an inconclusive call do not appear. Calls of active or inactive are those of the source. Calls follow the shape of the dose curve; as a rule, active = well fitted cell-killing curve with a large enough effect; inconclusive = small, poorly fitted or top-dose-only effect, or effect the other way; inactive = no such curve, though single readings can be large or run the other way.
# Experiment: Quantitative High-Throughput drug screen in 47 multiple myeloma cell lines against the NCATS MIPE library collection: KMS28PE_JCRB cell viability assay (AID 1918983); also: nearly all actives have a fitted effect of over 35% in size
# Conditions: KMS28PE multiple myeloma viability, CellTiter-Glo ATP, 48 h; series mostly up to 45.8 µM; viability, % of DMSO control: at the top concentration
# Description: PI: Beverly A. Mock Ph.D.
# Laboratory of Cancer Biology and Genetics,
# Center for Cancer Research, National Cancer Institute,
# National Institute of Health, Bethesda, Maryland
# Drug resistance and disease progression are common in multiple myeloma (MM) patients, underscoring the need for new therapeutic combinations. […] We hypothesized that effective combinations would reduce MYC expression and enhance p16 activity. […] These preclinical data identify potentially useful drug combinations for evaluation in drug-resistant MM and reveal potential mechanisms of combined drug sensitivity.
# Described herein is the primary MIPE qHTS used to cherrypick compounds. Validated compounds were then further tested for potential synergistic activiy.
# [1] Peat TJ, Gaikwad SM, Dubois W, Gyabaah-Kessie N, Zhang S, Gorjifard S, Phyo Z, Andres M, Hughitt VK, Simpson RM, Miller MA, Girvin AT, Taylor A, Williams D, D'Antonio N, Zhang Y, Rajagopalan A, Flietner E, Wilson K, Zhang X, Shinn P, Klumpp-Thomas C, McKnight C, Itkin Z, Chen L, Kazandijian D, Zhang J, Michalowski AM, Simmons JK, Keats J, Thomas CJ, Mock BA. Drug combinations identified by high-throughput screening promote cell cycle transition and upregulate Smad pathways in myeloma. Cancer Lett. 2023 Aug 1;568:216284. doi: 10.1016/j.canlet.2023.216284. Epub 2023 Jun 24. PMID: 37356470; PMCID: PMC10408729.
# SEQUENCE No. (e.g., 1, 2, 3, etc.); […] (e.g., Cells, Incubation, Reagent, etc.); VALUE and DESCRIPTION.
# 1; Cells; 5 uL; white, solid bottom 1536-well Greiner assay plate.
# 2; Compounds; 23 nL; Kalypsis pin tool (Wako USA) equipped with a 1536-well pin head to transfer to the assay plates.
# 3; Incubation; 48 hours; 37C incubation.
# 4; Reagent;5uL; CellTiter Glo (Promega).
# 5; Detector; 425V; Luminescence; Viewlux PerkinElmer.
# NOTES (numbers refer to Sequence numbers above)
# 1. The cell-based screening methods employed in this study were like those previously published. Briefly, the corresponding myeloma cell lines were screened in 1,536-well plates with 500 cells, 5-uL per well for inhibition of cell viability (assessed by measuring ATP levels with CellTiterGlo).
# 2. NCATS MIPE 4.0 library of approved and investigational drugs were added using the Kalypsis pin tool. Wells treated with DMSO only for 100% viability and media only for 0% viability were used as controls.
# 3. The assay plates were covered and incubated for 48 hours in a 37C, 5% CO2 incubator with controlled humidity.
# 4. After 48 hours, CellTilter-GloTM luminescent substrate mix (Promega) reagent was added to the assay plate and plates we incubated for 5 min at room temperature.
# 5. Signal was measured as median relative luminescence units on a ViewLux (PerkinElmer) multiplate reader.
# [1] Heske CM, Davis MI, Baumgart JT, Wilson K, Gormally MV, Chen L, Zhang X, Ceribelli M, Duveau DY, Guha R, Ferrer M, Arnaldez FI, Ji J, Tran HL, Zhang Y, Mendoza A, Helman LJ, Thomas CJ. Matrix Screen Identifies Synergistic Combination of PARP Inhibitors and Nicotinamide Phosphoribosyltransferase (NAMPT) Inhibitors in Ewing Sarcoma. Clin Cancer Res. 2017 Dec 1;23(23):7301-7311. doi: 10.1158/1078-0432.CCR-17-1121. Epub 2017 Sep 12. PMID: 28899971; PMCID: PMC6636827.
# Potency is read from the fitted curve at half-maximal effect.
SMILES,Potency,"viability, % of DMSO control"
Cc1cnc(C(=O)O)c[n+]1[O-],23.5 µM (active),–
CC[C@@]1(O)C[C@H](O[C@H]2C[C@H](N(C)C)[C@H](O[C@H]3C[C@H](O)[C@H](O[C@H]4CCC(=O)[C@H](C)O4)[C@H](C)O3)[C@H](C)O2)c2c(cc3c(c2O)C(=O)c2c(O)cccc2C3=O)[C@@H]1C(=O)OC,0.418 µM (active),–
COc1ccc(Cc2ccc(NC(N)=O)cc2)cc1-c1cccc(Cl)c1,–,105% (inactive)
CC(C)OC(=O)CCCC=CC[C@@H]1[C@H](C=C[C@@H](O)COc2cccc(C(F)(F)F)c2)[C@H](O)C[C@@H]1O,20.9 µM (active),–
COc1cccc([C@@H](C)NCCCc2ccccc2Cl)c1,–,129% (inactive)
NC(=O)c1cnc(-c2ccc(C3(N)CCC3)cc2)c(-c2ccccc2)c1,0.332 µM (active),–
N#Cc1ccc(NC(=O)Nc2ccccc2Br)c2n[nH]nc12,–,120% (inactive)
COc1cc2ncnc(-n3nc(-c4ccccn4)nc3N)c2cc1OC,11.8 µM (active),–
O=C(NCc1ccncc1)C12C[C@H]3C[C@@H](C1)CC(c1ccc(Cl)cc1)(C3)C2,23.5 µM (active),–
Cc1ccc([C@@H]2O[C@H](CO)[C@@H](O)[C@H](O)[C@@H]2O)cc1Cc1ccc(-c2ccc(F)cc2)s1,–,119% (inactive)
COc1ccc(-c2coc3cc(O)cc(O)c3c2=O)cc1,–,161% (inactive)
O=C(CCCCCCC(=O)Nc1ccccc1)NO,3.72 µM (active),–
CS(=O)(=O)N(Cc1ccco1)CC(O)Cn1c2ccccc2c2ccccc21 (stereo not given),5.9 µM (active),–
Cn1c(N2CCCCS2(=O)=O)nc(C(=O)NCc2ccc(F)cc2)c(O)c1=O,–,108% (inactive)
CC(=O)Nc1ccc([C@H](C)C(=O)Nc2ncc(C(C)C)s2)cc1,7.43 µM (active),–
Cc1nc(N)sc1-c1ccnc(Nc2ccc(N3CCOCC3)cc2)n1,16.6 µM (active),–
CC(=Cc1ccccc1)C=C1SC(=S)N(CC(=O)O)C1=O,–,112% (inactive)
CO[C@H]1C=CC=C(C)C(=O)NC2=CC(=O)C(NCCN(C)C)=C(C[C@@H](C)C[C@H](OC)[C@@H](O)[C@@H](C)C=C(C)[C@@H]1OC(N)=O)C2=O,0.0166 µM (active),–
Cc1[nH]c(C=C2C(=O)Nc3ccc(S(=O)(=O)Cc4c(Cl)cccc4Cl)cc32)c(C)c1C(=O)N1CCC[C@H]1CN1CCCC1,20.9 µM (active),–
CC1(C)CCC(CN2CCN(c3ccc(C(=O)NS(=O)(=O)c4ccc(NCC5CCOCC5)c([N+](=O)[O-])c4)c(Oc4cnc5[nH]ccc5c4)c3)CC2)=C(c2ccc(Cl)cc2)C1,16.6 µM (active),–

SMILES,Potency,"viability, % of DMSO control"
C[N+](C)(C)CC(=O)O,–,124% (inactive)
C=C1C(=O)OC(CCCCCCCC)C1C(=O)O (stereo not given),–,119% (inactive)
CCc1ccc(OCc2ccccc2C(=O)Nc2ccc3nc(C)cc(N)c3c2)cc1,8.33 µM (active),–
O=C(O)[C@H]1O[C@H](Oc2cc3oc(-c4ccccc4)cc(=O)c3c(O)c2O)[C@H](O)[C@@H](O)[C@H]1O,16.6 µM (active),–
CC#CCn1c(N2CCC[C@@H](N)C2)nc2c1c(=O)n(Cc1nc(C)c3ccccc3n1)c(=O)n2C,–,137% (inactive)
O=C1NC(=O)C(=Cc2ccc3nccnc3c2)S1,10.2 µM (active),–
N#C[C@H]1C[C@H]2C[C@@H]2N1C(=O)[C@@H](N)C12CC3CC(CC(O)(C3)C1)C2,–,126% (inactive)
CC(C)C(=O)Nc1ncc(-c2cc(C(F)F)nn2-c2c(Cl)cccc2Cl)s1,20.9 µM (active),–
COc1cc2nc(-c3ccc(N4CCN(C)CC4)cc3)nc(NCCN3CCOCC3)c2cc1OC,0.0662 µM (active),–
CC(C)(Cc1ccc2ccccc2c1)NC[C@@H](O)COc1cccc(Cl)c1C#N,–,125% (inactive)
C[C@@H]1CCN(C(=O)CC#N)C[C@H]1N(C)c1ncnc2[nH]ccc12,–,116% (inactive)
CCOC(=O)O[C@]1(C(=O)OCCl)CC[C@@H]2[C@H]3CCC4=CC(=O)C=C[C@]4(C)[C@@H]3[C@@H](O)C[C@@]21C,–,136% (inactive)
O=c1cc(CN2CCOCC2)occ1OCCCCCSc1ccnc2cc(C(F)(F)F)ccc12,2.64 µM (active),–
CCNc1cc(NC2CCC(O)CC2)nc(Nc2ccc3c(ccn3Cc3ccccc3)c2)n1 (stereo not given),23.5 µM (active),–
O=C(Nc1cc(Cl)cc2c1[nH]c1cnccc12)c1cccnc1,16.6 µM (active),–
CN1C[C@H]2c3ccccc3Oc3ccc(Cl)cc3[C@@H]2C1,–,102% (inactive)
CCC(=O)NC[C@H](Cc1ccc(OCCc2nc(-c3ccccc3)oc2C)cc1)NC(C)=CC(=O)c1ccc(C(F)(F)F)cc1,23.5 µM (active),–
CC(C)OC(=O)C(C)(C)Oc1ccc(C(=O)c2ccc(Cl)cc2)cc1,16.6 µM (active),–
O=C(O)CCC1CCC(c2cc(F)ccc2F)(S(=O)(=O)c2ccc(Cl)cc2)CC1 (stereo not given),–,148% (inactive)
CC(C)n1cnc2c(NCCCCCCNC(=O)OC(C)(C)C)nc(NCCO)nc21,18.7 µM (active),–
